PostGolgi yeast = growth inhibition of a yeast mutant, post-Golgi transport screen | post-Golgi transport phenotypic cell assay | inhibition, % at 10 µM | 0.9% of 98,000 active | AID 739;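 also: yeast cells grown in 1536-well plates; yeast grown about 18 h at 30C before absorbance read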
CYP2C9 activ = activators of human CYP2C9 | P11712 | recombinant CYP2C9, luciferin-H conversion, luminescence; stronger effect = higher value; factor 1 = untreated enzyme, 0 = blocked | activation factor at 5 µM | 1.4% of 96,000 active;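 active = activation factor of 2 or more for CYP2C9 at a 5 µM dose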;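 also: 0 = sulfaphenazole-blocked wells and 1 = vehicle-only wells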
Target sequence (P11712 whole entry, looked up): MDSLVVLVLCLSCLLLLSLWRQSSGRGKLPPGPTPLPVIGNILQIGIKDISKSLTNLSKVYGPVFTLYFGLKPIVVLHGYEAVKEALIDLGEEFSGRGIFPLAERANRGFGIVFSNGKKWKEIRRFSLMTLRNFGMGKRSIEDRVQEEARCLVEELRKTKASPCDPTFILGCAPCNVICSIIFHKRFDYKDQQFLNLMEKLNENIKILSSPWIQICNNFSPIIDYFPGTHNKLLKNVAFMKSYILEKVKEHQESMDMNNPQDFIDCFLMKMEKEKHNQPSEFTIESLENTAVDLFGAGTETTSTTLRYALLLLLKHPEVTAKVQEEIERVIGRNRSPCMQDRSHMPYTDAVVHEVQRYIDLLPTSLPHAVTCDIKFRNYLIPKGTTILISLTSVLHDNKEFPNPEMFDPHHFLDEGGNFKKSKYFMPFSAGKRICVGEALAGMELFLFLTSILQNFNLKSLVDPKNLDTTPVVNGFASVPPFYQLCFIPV
CYP2C19 inhib = human CYP2C19 inhibition; CYP2C19 Supersomes, luciferin-H EGE luminescence, 30 min; inhibition, % at 5 µM; 21% of 96,000 active;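 active = CYP2C19 inhibition above a set limit at 5 µM in the primary screen, cut at about 50% in these data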;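 also: plate controls were negative control wells for no effect and 2.5 mM tranylcypromine positive control for full effect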
PostGolgi ctrl = inhibits growth of the yeast control strain | inhibition, % at 10 µM | efflux-deficient yeast background strain, growth absorbance A615, 16 h | 5% of 98,000 active
CYP2C9 inhib = inhibitors of human CYP2C9; P11712; CYP2C9 Supersomes, luciferin-H conversion, luminescence; inhibition, % at 5 µM; 20% of 96,000 active; AID 777;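 active = blocking of liver enzyme CYP2C9 beyond about 50% at 5 µM, limit read from the data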
CYP2C19 act = cytochrome P450 2C19 (human) activation; P33261; recombinant CYP2C19, luciferin-H EGE luminescence; stronger effect = higher value; 0 = fully inhibited enzyme, 1 = untreated enzyme; activation factor at 5 µM; 96,000 tested, under 10 active; AID 1025;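 active = activation factor of at least 2 at 5 µM in the primary screen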;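 also: 0 = wells with 2.5 mM tranylcypromine and 1 = vehicle-only wells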
An asterisk follows results filed as active. A selection follows. Rule as the data show it, unless noted: active = inhibition above about 30%; inactive = the rest.

How did COCCOC(=O)c1[nH]c2c(c1C)C(=O)CC(c1cc(OC)ccc1OC)C2 (stereo unspecified) do in these assays?
PostGolgi yeast: 0; CYP2C9 activ: 0.4; CYP2C19 inhib: 8; PostGolgi ctrl: 3; CYP2C9 inhib: 59*; CYP2C19 act: 0.9

What do the screens show for `COC(=O)c1cc(OC)c(OC)cc1N=CC1=C(O)CC(C)(C)CC1=O`?
PostGolgi yeast: 5; CYP2C9 activ: 0.7; CYP2C19 inhib: 27; PostGolgi ctrl: -5; CYP2C9 inhib: 30; CYP2C19 act: 0.7

What do the screens show for `C(=N\n1cnnc1)/c1cccn1-c1ccccc1`?
PostGolgi yeast: -1; CYP2C9 activ: 0.8; CYP2C19 inhib: 37; PostGolgi ctrl: 3; CYP2C9 inhib: 16; CYP2C19 act: 0.6

What do the screens show for `CC1=C(C(=O)NCc2ccccc2)C(c2cccs2)n2ncnc2N1` (stereo unspecified)?
PostGolgi yeast: -7; CYP2C9 activ: 1; CYP2C19 inhib: 7; PostGolgi ctrl: -5; CYP2C9 inhib: 4; CYP2C19 act: 0.9

Results for CC(/C=C/c1ccccc1)=N\NC(=O)c1ccncc1 ?
PostGolgi yeast: -5; CYP2C9 activ: 0.5; CYP2C19 inhib: 40; PostGolgi ctrl: -2; CYP2C9 inhib: 49; CYP2C19 act: 0.6

What do the screens show for `Fc1ccccc1N1CCN(Cc2nc(-c3ccc(Cl)cc3Cl)no2)CC1`?
PostGolgi yeast: 2; CYP2C9 activ: 0.4; CYP2C19 inhib: 38; PostGolgi ctrl: 2; CYP2C9 inhib: 61*; CYP2C19 act: 0.6

How did NS(=O)(=O)c1ccc(CCNC(=O)Nc2ccc(Cl)c(Cl)c2)cc1 do in these assays?
PostGolgi yeast: -5; CYP2C9 activ: 0.7; CYP2C19 inhib: 34; PostGolgi ctrl: 1; CYP2C9 inhib: 34; CYP2C19 act: 0.7

Results for CCOC(=O)Cn1c(=O)oc2cc(S(=O)(=O)NCCc3ccc(C)cc3)ccc21 ?
PostGolgi yeast: -5; CYP2C9 activ: 0.3; CYP2C19 inhib: 50*; PostGolgi ctrl: 8; CYP2C9 inhib: 70*; CYP2C19 act: 0.5

Results for COc1cccc(-n2c(SCC(N)=O)nnc2-c2ccncc2)c1 ?
PostGolgi yeast: 5; CYP2C9 activ: 1; CYP2C19 inhib: 26; PostGolgi ctrl: 4; CYP2C9 inhib: -4; CYP2C19 act: 0.7

How did Cc1ccc(N(C)S(=O)(=O)c2ccc(C)cc2)cc1 do in these assays?
PostGolgi yeast: -6; CYP2C9 activ: 0.5; CYP2C19 inhib: 90*; PostGolgi ctrl: 7; CYP2C9 inhib: 51*; CYP2C19 act: 0.1

Results for Cc1ccc(NC(=O)NNC(=O)C2CC(c3cccnc3)=NO2)cc1 (stereo unspecified) ?
PostGolgi yeast: -3; CYP2C9 activ: 0.8; CYP2C19 inhib: 9; PostGolgi ctrl: 11; CYP2C9 inhib: 22; CYP2C19 act: 0.9

What do the screens show for `C=CCC(Nc1ccco1)c1ccccc1` (stereo unspecified)?
PostGolgi yeast: -4; CYP2C9 activ: 1.1; CYP2C19 inhib: -10; PostGolgi ctrl: 9; CYP2C9 inhib: -10; CYP2C19 act: 1.1

What do the screens show for `CCc1ccc(/C=C/C(=O)c2cc(Br)ccc(=O)c2O)cc1`?
PostGolgi yeast: 2; CYP2C9 activ: 0.6; CYP2C19 inhib: 27; PostGolgi ctrl: 4; CYP2C9 inhib: 40; CYP2C19 act: 0.7

What do the screens show for `C=CCc1cccc(/C=N/n2cnnc2)c1O`?
PostGolgi yeast: -2; CYP2C9 activ: 0.7; CYP2C19 inhib: 66*; PostGolgi ctrl: 10; CYP2C9 inhib: 30; CYP2C19 act: 0.3

What do the screens show for `C=CCOc1ccc(CNn2c(C)n[nH]c2=S)cc1OC`?
PostGolgi yeast: -2; CYP2C9 activ: 0.9; CYP2C19 inhib: 61*; PostGolgi ctrl: 1; CYP2C9 inhib: 10; CYP2C19 act: 0.4

What do the screens show for `COc1ccc(C(=O)N(C(C)C)C(C)C)c(OC)c1`?
PostGolgi yeast: -4; CYP2C9 activ: 0.9; CYP2C19 inhib: 4; PostGolgi ctrl: 2; CYP2C9 inhib: 10; CYP2C19 act: 1

Results for COc1ccc(-c2nc(-c3ccccc3)c(-c3cccs3)[nH]2)cc1OC ?
PostGolgi yeast: 4; CYP2C9 activ: 0.6; CYP2C19 inhib: 6; PostGolgi ctrl: 34*; CYP2C9 inhib: 37; CYP2C19 act: 0.9

Results for CCOc1cc(/C=C2/C(=O)N(c3ccccc3)N=C2C)ccc1OC(=O)c1ccco1 ?
PostGolgi yeast: 12; PostGolgi ctrl: -4

What do the screens show for `Cc1c(Cl)cccc1NC(=O)CN1C(=O)CSc2ncccc21`?
PostGolgi yeast: -7; CYP2C9 activ: 3.6*; CYP2C19 inhib: 64*; PostGolgi ctrl: 9; CYP2C9 inhib: -256; CYP2C19 act: 0.4

Results for Cc1cccc(OCc2nc(-c3nonc3N)no2)c1C ?
PostGolgi yeast: -2; CYP2C9 activ: 0.7; CYP2C19 inhib: 66*; PostGolgi ctrl: 3; CYP2C9 inhib: 28; CYP2C19 act: 0.3

How did O=C1C2C3CCCC3=C3CCCC3C2C(=O)N1c1ccc(F)cc1 (stereo unspecified) do in these assays?
PostGolgi yeast: 0; CYP2C9 activ: 0.9; CYP2C19 inhib: 2; PostGolgi ctrl: 10; CYP2C9 inhib: 6; CYP2C19 act: 1

What do the screens show for `Cc1ccc(NC(=O)CCNS(=O)(=O)c2ccc3c(c2)oc(=O)n3C)c(C)c1`?
PostGolgi yeast: 6; CYP2C9 activ: 1.2; CYP2C19 inhib: 11; PostGolgi ctrl: 2; CYP2C9 inhib: -22; CYP2C19 act: 0.9

Results for COc1ccc(OC)c(C(=O)CSc2nnc(-c3ccc(OC)c(OC)c3)o2)c1 ?
PostGolgi yeast: 0; CYP2C9 activ: 1.3; CYP2C19 inhib: -8; PostGolgi ctrl: -6; CYP2C9 inhib: -26; CYP2C19 act: 1.1

Results for Cc1nc(NCCCn2ccnc2)c2ccccc2n1 ?
PostGolgi yeast: -5; CYP2C9 activ: 0.6; CYP2C19 inhib: 32; PostGolgi ctrl: 10; CYP2C9 inhib: 41; CYP2C19 act: 0.7

How did CCn1c(-c2cc(-c3cc(OC)ccc3OC)nc3ccccc23)n[nH]c1=S do in these assays?
PostGolgi yeast: 8; CYP2C9 activ: 0; CYP2C19 inhib: 88*; PostGolgi ctrl: 14; CYP2C9 inhib: 97*; CYP2C19 act: 0.1

Results for COc1ccc(Cl)cc1C(=O)N(Cc1nc(-c2cccc(C)c2)no1)C(C)C ?
PostGolgi yeast: -12; CYP2C9 activ: 0.7; CYP2C19 inhib: 88*; PostGolgi ctrl: 37*; CYP2C9 inhib: 30; CYP2C19 act: 0.1

How did CC(=O)NS(=O)(=O)c1ccc(NC(=O)c2cc(-c3ccc(C)c(C)c3)nc3ccccc23)cc1 do in these assays?
PostGolgi yeast: -3; CYP2C9 activ: 0.8; CYP2C19 inhib: 12; PostGolgi ctrl: -5; CYP2C9 inhib: 16; CYP2C19 act: 0.9

How did CCOC(=O)c1c(NC(=S)NC(=O)c2ccc(Cn3cc(Cl)cn3)o2)sc2c1CCC(C)C2 (stereo unspecified) do in these assays?
PostGolgi yeast: -5; CYP2C9 activ: 0.7; CYP2C19 inhib: -9; PostGolgi ctrl: 2; CYP2C9 inhib: 32; CYP2C19 act: 1.1

How did Cc1nn(-c2ccccc2)c(C)c1C(=O)OC/C(O)=C(\C#N)c1nc2ccccc2[nH]1 do in these assays?
PostGolgi yeast: 13; CYP2C9 activ: 0.4; CYP2C19 inhib: 62*; PostGolgi ctrl: 6; CYP2C9 inhib: 64*; CYP2C19 act: 0.4
